Results filed as inconclusive are left out. Activity calls are given as the source filed them. Unless noted, calls come from the whole dose curve.
Columns and labels:
[1] = Nuclear factor erythroid 2-related factor 2/antioxidant responsive element (Nrf2/ARE) small molecule agonists: qHTS cell viability counter screen in human keratinocytes (AID 1919968; active = well fitted curve in the direction sought with a large enough effect in the repeat runs; an effect the other way counts as inactive or inconclusive; note: nearly all actives have a fitted effect of over 55% in size)
In short: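 Stably transfected HaCaT (KeratinoSens), 1,500/well. Test agents in DMSO were applied for 23 h, 37 C/5% CO2. CellTiter-Fluor was incubated 1 h before the fluorescence read.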

[2] = Nuclear factor erythroid 2-related factor 2/antioxidant responsive element (Nrf2/ARE) small molecule agonists: luciferase reporter gene qHTS assay in human keratinocytes (AID 1919969); note: nearly all actives have a fitted effect of over 35% in size; note: potency is the fitted concentration of half-maximal effect
[3] = biological target: Gonadotropin-releasing hormone receptor (Homo sapiens) (UniProt P30968); assay: Human gonadotropin-releasing hormone receptor (GnRHR) small molecule agonists, calcium flux assay in GnRHR-HEK293 cells (AID 1920063); note: nearly all actives have a fitted effect of over 35% in size
In short: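 Stable human GnRHR HEK293 line. 18 h plating, then calcium dye for 1 h at 37 C. Agonist-mode compound addition from DMSO stocks; fluorescence monitored 3 min.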

[4] = biological target: KiSS-1 receptor (Homo sapiens) (UniProt Q969F8); assay: Human kisspeptin (KISS1R) small molecule agonists, calcium flux assay in KISS1R-HEK293 cells (AID 1920064; active = well fitted curve in the direction sought with a large enough effect in the repeat runs; an effect the other way counts as inactive or inconclusive)
In short: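 After overnight (18 h) culture at 37 C/5% CO2, human KISS1R-HEK293 cells received calcium dye for 1 h, then test compound; emission at 540 nm (excitation 480 nm) was tracked for 3 min.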

[5] = G protein-coupled receptor (GPCR) small molecule agonists, calcium flux assay: HEK293 wild type cell line counter screen (AID 1920065)
In short: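 Following 18 h incubation at 37 C/5% CO2, plates got calcium dye for 1 h; compounds, ATP or DMSO were then pinned in and fluorescence followed kinetically (480/540 nm).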

[6] = p53 small molecule agonists, cell-based qHTS assay with human liver microsomes (AID 1963577);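 note: p53 response element beta-lactamase reporter cells with liver microsomes plus NADPH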
In short: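 HLM-supplemented p53RE-bla reporter assay: 16 h compound exposure at 37 C, microsomes and NADPH each 0.5 mg/mL final, read by fluorescence intensity.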

[7] = p53 small molecule agonists, cell-based qHTS assay with rat liver microsomes (AID 1963578)
In short: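 Quantitative HTS of the Tox21 10K library: p53RE-bla cells, rat liver microsomes plus NADPH at 0.5 mg/mL final each, 16 h at 37 C, beta-lactamase fluorescence detection.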

[8] = p53 small molecule agonists, cell-based qHTS assay with human liver microsomes: qHTS cell viability counter screen (AID 1963579); note: nearly all actives have a fitted effect of over 45% in size
In short: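 Viability of p53RE-bla cells is measured as CellTiter-Glo luminescence following a 16 h, 37 C incubation with compound, liver microsomes from human donors and NADPH.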

[9] = p53 small molecule agonists, cell-based qHTS assay with rat liver microsomes: qHTS cell viability counter screen (AID 1963580); note: nearly all actives have a fitted effect of over 45% in size
In short: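 Luminescent ATP readout (CellTiter-Glo, 30 min at room temperature) reports viability of p53RE-bla HCT-116 cells after 16 h at 37 C with test compounds under metabolic activation by rat liver microsomes and NADPH at 0.5 mg/mL final each.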

[10] = p53 small molecule agonists, cell-based qHTS assay (AID 1963582; active = well fitted activation curve with a large enough effect in the signal ratio in the repeat runs, not every such curve was filed as active; the % refers to the signal ratio)
In short: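 Measured: fluorescence from cleaved LiveBLAzer substrate. System: p53RE-bla cells, 16 h compound treatment at 37 C, 2 h substrate step at room temperature.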

[11] = biological target: 5-hydroxytryptamine receptor 2A (Homo sapiens) (UniProt P28223); assay: 5-hydroxytryptamine receptor 2A (HTR2A) small molecule antagonists, cell-based qHTS assay (AID 1963586); note: nearly all actives have a fitted effect of over 45% in size; note: potency is the fitted concentration of half-maximal effect
In short: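 CHO cells stably expressing human HTR2A were plated for 18 h at 37 C, then loaded with calcium dye for 1 h. Compounds were preincubated 5 min at room temperature before DOI (4 nM solution) was added. Kinetic fluorescence was read for 3 min.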

[12] = biological target: 5-hydroxytryptamine receptor 2A (Homo sapiens) (UniProt P28223); assay: 5-hydroxytryptamine receptor 2A (HTR2A) small molecule agonists, cell-based qHTS assay (AID 1963587); note: nearly all actives have a fitted effect of over 30% in size; note: potency is the fitted concentration of half-maximal effect
In short: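 HTR2A-CHO cells, plated 18 h at 37 C/5% CO2, dye-loaded 1 h at 37 C; compounds in DMSO added by pin tool (agonist mode). Intracellular calcium flux read as kinetic fluorescence on FDSS over 2 min at 1 s intervals.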

[13] = biological target: Muscarinic acetylcholine receptor M1 (Homo sapiens) (UniProt P11229); assay: Cholinergic receptor muscarinic 1 (CHRM1) small molecule antagonists, cell-based qHTS assay (AID 1963588); note: nearly all actives have a fitted effect of over 40% in size; note: potency is the fitted concentration of half-maximal effect
In short: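 Compounds were tested at 15 concentrations in three independent runs. Dye-loaded CHRM1-CHO cells were exposed 5 min at room temperature before stimulation by acetylcholine added at 50nM. Intracellular calcium was read kinetically on FDSS for 3 min.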

[14] = biological target: Muscarinic acetylcholine receptor M1 (Homo sapiens) (UniProt P11229); assay: Cholinergic receptor muscarinic 1 (CHRM1) small molecule agonists, cell-based qHTS assay (AID 1963589); note: nearly all actives have a fitted effect of over 35% in size
In short: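 Kinetic fluorescence (1 s intervals) of calcium-sensitive dye in human M1 CHO cells after compound addition; cells pre-incubated 18 h at 37 C/5% CO2 and dye-loaded 1 h.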

[15] = cAMP Responsive Elements (CRE) small molecule agonists, cell-based qHTS assay (AID 1963590)
In short: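 Test agents in DMSO were incubated 3 h at 37 C/5% CO2 with CRE-bla HEK 293T cells seeded 18 h earlier; LiveBLAzer B/G FRET substrate was added and read after 2 h at room temperature.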

[16] = cAMP Responsive Elements (CRE) small molecule antagonists, cell-based qHTS assay (AID 1963591; active = well fitted inhibition curve with a large enough effect in the signal ratio in the repeat runs, not every such curve was filed as active; the % refers to the signal ratio)
In short: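 Reporter line CRE-bla HEK 293T in dialyzed-FBS DMEM; cells preincubated 18 h, treated 3 h with compound plus NKH477 (0.25 uM final); LiveBLAzer FRET, 2 h RT.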

[17] = biological target: Beta-2 adrenergic receptor (Homo sapiens) (UniProt P07550); assay: Adrenergic beta2 receptor (ADRB2) small molecule antagonists, cell-based qHTS assay (AID 1963592); note: series mostly up to about 92 µM; nearly all actives have a fitted effect of over 50% in size
In short: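 Assay format: CHO-ADRB2 cells, 18-20hr seeding at 37C/5% CO2, then compound plus 1nM isoproterenol agonist mix for 0.5hr RT. Homogeneous time-resolved fluorescence cAMP detection after 1hr, expressed as 665/615 nm ratio.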

[18] = biological target: D(2) dopamine receptor (Homo sapiens) (UniProt P14416); assay: Dopamine D2 receptor (DRD2) small molecule agonists, cell-based qHTS assay (AID 1963594); note: nearly all actives have a fitted effect of over 35% in size
In short: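 HEK293 cells stably expressing DRD2 were cultured 24 h at 37 C, then given Ro20-1724 (0.1 mM final) and compounds for 10 min at room temperature. NKH477 (200nM) was then added for 30 min. cAMP was read by HTRF.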

[19] = biological target: D(2) dopamine receptor (Homo sapiens) (UniProt P14416); assay: Dopamine D2 receptor (DRD2) small molecule antagonists, cell-based qHTS assay (AID 1963595; active = well fitted inhibition curve with a large enough effect in the signal ratio in the repeat runs, with a control signal flat; the % refers to the signal ratio)
In short: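 DRD2-HEK293; 0.1 mM Ro20-1724; cpd 10 min RT; NKH477 200 nM + quinpirole 12 nM, 30 min RT; HTRF cAMP (cAMP-d2/anti-cAMP cryptate), 665/620 nm ratio after 1 h.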

[20] = biological target: Beta-2 adrenergic receptor (Homo sapiens) (UniProt P07550); assay: Adrenergic beta2 receptor (ADRB2) small molecule agonists, cell-based qHTS assay (AID 1963593);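 note: CHO cells stably overexpressing human ADRB2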
In short: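 CHO cells stably over-expressing ADRB2 were plated overnight at 37C, then dosed with compounds plus a stimulation mix containing 100uM IBMX and 25uM Ro-20-1724 for 0.5hr at room temperature. cAMP was measured by HTRF competition, 1hr.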
% is set by controls: 0 for no effect and ±100 for the full control effect.

5-hydroxytryptamine receptor 2A (Homo sapiens), sequence (P28223 whole entry, looked up): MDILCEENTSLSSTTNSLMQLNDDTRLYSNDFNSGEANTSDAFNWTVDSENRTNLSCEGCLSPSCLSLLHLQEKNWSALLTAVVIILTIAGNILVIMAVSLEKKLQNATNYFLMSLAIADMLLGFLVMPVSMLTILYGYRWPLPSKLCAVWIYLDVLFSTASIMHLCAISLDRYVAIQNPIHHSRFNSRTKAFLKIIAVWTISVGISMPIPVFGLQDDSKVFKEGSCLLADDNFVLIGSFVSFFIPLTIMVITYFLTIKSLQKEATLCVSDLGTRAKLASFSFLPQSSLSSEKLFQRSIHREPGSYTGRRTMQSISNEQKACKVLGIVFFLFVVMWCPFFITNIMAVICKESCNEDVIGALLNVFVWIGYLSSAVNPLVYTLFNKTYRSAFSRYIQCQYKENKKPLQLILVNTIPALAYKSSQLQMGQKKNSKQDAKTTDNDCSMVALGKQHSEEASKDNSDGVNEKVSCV
Beta-2 adrenergic receptor (Homo sapiens), sequence (P07550 whole entry, looked up): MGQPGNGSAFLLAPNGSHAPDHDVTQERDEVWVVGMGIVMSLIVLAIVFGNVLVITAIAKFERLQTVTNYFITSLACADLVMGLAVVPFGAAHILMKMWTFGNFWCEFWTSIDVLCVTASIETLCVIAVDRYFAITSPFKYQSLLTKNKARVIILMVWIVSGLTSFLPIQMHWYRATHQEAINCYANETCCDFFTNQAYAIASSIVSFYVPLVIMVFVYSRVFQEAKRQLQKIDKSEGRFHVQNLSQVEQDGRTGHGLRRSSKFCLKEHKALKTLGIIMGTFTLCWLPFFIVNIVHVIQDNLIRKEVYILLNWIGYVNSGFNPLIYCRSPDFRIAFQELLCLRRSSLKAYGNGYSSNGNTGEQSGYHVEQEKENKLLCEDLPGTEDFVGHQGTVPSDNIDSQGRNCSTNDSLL
Gonadotropin-releasing hormone receptor (Homo sapiens), sequence (P30968 whole entry, looked up): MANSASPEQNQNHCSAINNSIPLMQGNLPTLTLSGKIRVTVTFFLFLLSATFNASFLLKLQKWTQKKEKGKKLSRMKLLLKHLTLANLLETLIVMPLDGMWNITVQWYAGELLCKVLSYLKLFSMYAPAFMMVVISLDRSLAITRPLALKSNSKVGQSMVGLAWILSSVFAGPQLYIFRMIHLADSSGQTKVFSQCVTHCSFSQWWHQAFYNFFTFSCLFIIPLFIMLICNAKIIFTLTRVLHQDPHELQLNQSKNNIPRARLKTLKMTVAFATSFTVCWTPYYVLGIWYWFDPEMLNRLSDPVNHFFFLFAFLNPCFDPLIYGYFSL
D(2) dopamine receptor (Homo sapiens), sequence (P14416 whole entry, looked up): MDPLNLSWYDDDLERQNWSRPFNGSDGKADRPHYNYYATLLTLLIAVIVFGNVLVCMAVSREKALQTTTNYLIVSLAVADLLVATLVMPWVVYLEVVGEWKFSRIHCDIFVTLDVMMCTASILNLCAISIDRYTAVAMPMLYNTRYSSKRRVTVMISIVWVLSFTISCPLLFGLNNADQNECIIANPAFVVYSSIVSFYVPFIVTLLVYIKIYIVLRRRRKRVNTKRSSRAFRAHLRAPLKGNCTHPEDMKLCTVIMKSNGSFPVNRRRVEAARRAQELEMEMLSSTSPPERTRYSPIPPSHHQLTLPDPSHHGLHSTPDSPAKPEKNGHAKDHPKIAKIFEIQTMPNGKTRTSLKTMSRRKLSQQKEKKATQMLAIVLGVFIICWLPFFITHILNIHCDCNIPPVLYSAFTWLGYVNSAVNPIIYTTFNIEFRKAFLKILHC
Muscarinic acetylcholine receptor M1 (Homo sapiens), sequence (P11229 whole entry, looked up): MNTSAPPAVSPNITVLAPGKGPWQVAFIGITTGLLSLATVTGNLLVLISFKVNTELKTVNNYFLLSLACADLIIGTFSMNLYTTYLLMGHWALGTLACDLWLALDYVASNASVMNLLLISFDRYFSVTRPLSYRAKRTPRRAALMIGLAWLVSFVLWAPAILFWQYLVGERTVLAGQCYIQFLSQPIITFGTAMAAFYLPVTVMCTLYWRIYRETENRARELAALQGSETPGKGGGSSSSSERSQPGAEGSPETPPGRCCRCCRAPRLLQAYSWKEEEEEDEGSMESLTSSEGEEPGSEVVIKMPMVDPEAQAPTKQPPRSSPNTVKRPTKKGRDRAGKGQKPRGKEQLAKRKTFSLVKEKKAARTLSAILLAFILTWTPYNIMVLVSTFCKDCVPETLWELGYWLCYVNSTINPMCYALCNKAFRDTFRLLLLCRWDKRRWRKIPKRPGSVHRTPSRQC
KiSS-1 receptor (Homo sapiens), sequence (Q969F8 whole entry, looked up): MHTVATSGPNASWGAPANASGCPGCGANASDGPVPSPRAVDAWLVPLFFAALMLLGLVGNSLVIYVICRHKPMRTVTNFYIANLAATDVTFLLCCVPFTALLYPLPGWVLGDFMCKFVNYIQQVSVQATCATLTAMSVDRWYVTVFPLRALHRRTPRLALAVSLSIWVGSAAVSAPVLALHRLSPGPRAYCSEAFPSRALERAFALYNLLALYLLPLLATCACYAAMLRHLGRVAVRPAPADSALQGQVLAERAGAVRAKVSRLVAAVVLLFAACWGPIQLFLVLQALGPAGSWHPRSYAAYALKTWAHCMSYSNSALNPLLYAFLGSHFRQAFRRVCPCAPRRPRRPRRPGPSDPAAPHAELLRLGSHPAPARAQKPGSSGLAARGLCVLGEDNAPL

O=C1c2ccccc2C(=O)c2cc(Cl)ccc21
inactive: activity change, negative = cytotoxicity [1] -4.18% [at 8.39 µM] | activity, positive = activation [2] 3.42% [at 8.39 µM] | activity change [3] -1.12% [at 5.22 µM, hits give high values] | activation [4] -0.408% [at 6.97 µM] | activation [5] -1.07% [at 5.23 µM] | activation [6] -0.0412% [at 5.99 µM] | activation [7] 1.77% [at 5.99 µM] | activity change, negative = cytotoxicity [8] 3.98% [at 5.99 µM] | activity change, negative = cytotoxicity [9] 0.229% [at 5.99 µM] | activation [10] -0.497% [at 5.99 µM] | activity, negative = inhibition [11] 0.237% [at 5.62 µM] | activation [12] -2.59% [at 7.02 µM] | activity, negative = inhibition [13] -8.9% [at 5.58 µM] | activation [14] -0.206% [at 6.97 µM] | activation [15] -1.41% [at 8.39 µM] | activity change, negative = inhibition [16] -1.91% [at 8.39 µM] | activity change, negative = inhibition [17] -7.09% [at 8.39 µM] | activation [18] 1.23% [at 8.39 µM] | activity change, negative = inhibition [19] -1.19% [at 8.38 µM]

CCOC(=O)C(=O)OCC
inactive: Potency [1] | Potency [2] | Potency [3] | outcome [4] | outcome [5] | Potency [6] | Potency [7] | Potency [8] | Potency [9] | Potency [10] | Potency [11] | Potency [12] | Potency [13] | Potency [14] | Potency [15] | Potency [16] | Potency [17] | Potency [20] | Potency [18] | Potency [19]

O=C(O)CCC(=O)C(=O)O
inactive: Potency [1] | Potency [2] | Potency [3] | outcome [4] | outcome [5] | Potency [6] | Potency [7] | Potency [8] | Potency [9] | Potency [10] | Potency [11] | Potency [12] | Potency [13] | Potency [14] | Potency [15] | Potency [16] | Potency [17] | Potency [18] | Potency [19]

Oc1cc2ccccc2cc1O
inactive: Potency [1] | Potency [2] | Potency [3] | outcome [4] | outcome [5] | Potency [6] | Potency [7] | Potency [8] | Potency [9] | Potency [10] | Potency [11] | Potency [12] | Potency [13] | Potency [14] | Potency [15] | Potency [16] | Potency [17] | Potency [20] | Potency [18] | Potency [19]

Nc1nc(N)c(-c2ccccc2)s1
inactive: Potency [1] | Potency [2] | Potency [3] | outcome [4] | outcome [5] | Potency [6] | Potency [7] | Potency [8] | Potency [9] | Potency [10] | Potency [11] | Potency [12] | Potency [13] | Potency [14] | Potency [15] | Potency [16] | Potency [17] | Potency [18] | Potency [19]

Clc1cc(Cl)c(-c2c(Cl)c(Cl)cc(Cl)c2Cl)cc1Cl
inactive: Potency [1] | Potency [2] | Potency [3] | outcome [4] | outcome [5] | Potency [6] | Potency [7] | Potency [8] | Potency [9] | Potency [10] | Potency [11] | Potency [12] | Potency [13] | Potency [14] | Potency [15] | Potency [16] | Potency [17] | Potency [18] | Potency [19]

CO[Si](CCCn1c(=O)n(CCC[Si](OC)(OC)OC)c(=O)n(CCC[Si](OC)(OC)OC)c1=O)(OC)OC
inactive: Potency [1] | Potency [2] | Potency [3] | outcome [4] | outcome [5] | Potency [6] | Potency [7] | Potency [8] | Potency [9] | Potency [10] | Potency [11] | Potency [12] | Potency [13] | Potency [14] | Potency [15] | Potency [16] | Potency [17] | Potency [18]

CN(C)CCOCCN(C)CCO
inactive: Potency [1] | Potency [2] | Potency [3] | outcome [4] | outcome [5] | Potency [6] | Potency [7] | Potency [8] | Potency [9] | Potency [10] | Potency [11] | Potency [12] | Potency [13] | Potency [14] | Potency [15] | Potency [16] | Potency [17] | Potency [18] | Potency [19]

Cc1ccc2c(Cl)cc(Cl)c(O)c2n1
inactive: Potency [1] | Potency [2] | Potency [3] | outcome [4] | outcome [5] | Potency [6] | Potency [7] | Potency [8] | Potency [9] | Potency [10] | Potency [11] | Potency [12] | Potency [13] | Potency [14] | Potency [15] | Potency [16] | Potency [18] | Potency [19]

CCN(CC)CCSC(=O)C(c1ccccc1)c1ccccc1
active: Potency [2] 33.5 µM | Potency [11] 1.45 µM | Potency [12] 3.38 µM | Potency [13] 10.3 nM
inactive: Potency [1] | Potency [3] | outcome [4] | outcome [5] | Potency [6] | Potency [7] | Potency [8] | Potency [9] | Potency [10] | Potency [14] | Potency [15] | Potency [17] | Potency [18]

C#CC(O)CCCCC (centres undefined)
inactive: Potency [1] | Potency [2] | Potency [3] | outcome [4] | outcome [5] | Potency [6] | Potency [7] | Potency [8] | Potency [9] | Potency [10] | Potency [11] | Potency [12] | Potency [13] | Potency [14] | Potency [15] | Potency [16] | Potency [17] | Potency [20] | Potency [18] | Potency [19]

CCCCCCC(O)CO (centres undefined)
inactive: Potency [1] | Potency [2] | Potency [3] | outcome [4] | outcome [5] | Potency [6] | Potency [7] | Potency [8] | Potency [9] | Potency [10] | Potency [11] | Potency [12] | Potency [13] | Potency [14] | Potency [15] | Potency [16] | Potency [17] | Potency [18]

COc1ccc2c(c1)c(CC(=O)OCC(=O)O)c(C)n2C(=O)c1ccc(Cl)cc1
inactive: Potency [1] | Potency [2] | Potency [3] | outcome [4] | outcome [5] | Potency [6] | Potency [7] | Potency [8] | Potency [9] | Potency [18] | Potency [19]

OCC(O)c1ccccc1 (centres undefined)
inactive: Potency [1] | Potency [2] | Potency [3] | outcome [4] | outcome [5] | Potency [6] | Potency [7] | Potency [8] | Potency [9] | Potency [10] | Potency [11] | Potency [12] | Potency [13] | Potency [14] | Potency [15] | Potency [18] | Potency [19]

— PubChem BioAssay (Tox21)
